Measured values published in PubChem BioAssay (EPA / NIEHS).
Calls of active or inactive are those of the source. Rule for the calls: active = hit-call score of the fitted dose curve at least 0.9, where 1 is the maximum; inactive = score below 0.9.

Read-out: Tissue plasminogen activator (tPA), PLAT (gene 5327)
Test: BSK_BE3C_tPA: BioMAP Diversity Plus: BE3C Assay for Tissue plasminogen activator (tPA) Biomarker Activity (AID 2283041);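 for outcome: tPA level quantified by ELISA one day after compound addition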
Conditions: primary human bronchial epithelial cells; actives raise or lower the signal
In short: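 Gain- or loss-of-signal in tPA, measured by ELISA, derived by bidirectional fitting against DMSO. Cells: human primary bronchial epithelial; read at 24 h after chemical dosing.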

| Compound | outcome | AC50 |
| --- | --- | --- |
| CCC(C)(CC)c1cc(NC(=O)c2c(OC)cccc2OC)on1 | inactive | – |
| Nn1cnnc1 | inactive | – |
| CCCCCCCCOC(=O)c1ccccc1C(=O)OCCCCCCCC | inactive | – |
| Clc1ccc(Cl)cc1 | inactive | – |
| Cc1ccccc1O | inactive | – |
| Cc1cc(-c2ccc(N)c(C)c2)ccc1N | inactive | – |
| CC#Cc1cc(C)nc(Nc2ccccc2)n1 | inactive | – |
| CO/C=C(/C(=O)OC)c1ccccc1COc1cccc(C(F)(F)F)n1 | inactive | – |
| ClC1=C(Cl)[C@]2(Cl)[C@@H]3[C@@H](Cl)[C@H]4O[C@H]4[C@@H]3C1(Cl)C2(Cl)Cl | inactive | – |
| C=CC(=O)NCNC(=O)C=C | inactive | – |
| CCCCCCCCCc1ccc(O)cc1 | – | 7.58 µM (active) |
| N#Cc1ccc(N(CC(N)=O)CC(F)(F)F)cc1C(F)(F)F | inactive | – |
| CCC(C)(c1ccc(O)cc1)c1ccc(O)cc1 | inactive | – |
| O=C(N[C@H]1CN2CCC1CC2)c1cc2ccoc2cn1 | inactive | – |
| ClC1=C(Cl)[C@]2(Cl)[C@@H]3[C@@H]4C[C@@H]([C@H]5O[C@@H]45)[C@@H]3[C@@]1(Cl)C2(Cl)Cl | inactive | – |
| O=C(NC(=O)c1cc(F)c(F)cc1Cl)Nc1cc(F)ccc1N1CCC(C(=O)O)CC1 | inactive | – |
| O=S(=O)(O)C(F)(F)C(F)(F)C(F)(F)C(F)(F)C(F)(F)C(F)(F)F | inactive | – |

| Compound | outcome | AC50 |
| --- | --- | --- |
| C1CC2OC2CC1C1CO1 (stereo not drawn) | inactive | – |
| ClC1=C(Cl)[C@]2(Cl)[C@@H]3[C@H]4C[C@H]([C@@H]5O[C@H]45)[C@@H]3[C@@]1(Cl)C2(Cl)Cl | inactive | – |
| C[C@]12CCC(=O)C=C1CC[C@@H]1[C@@H]2CC[C@]2(C)C(=O)CC[C@@H]12 | inactive | – |
| CCC(C)c1cc([N+](=O)[O-])cc([N+](=O)[O-])c1O (stereo not drawn) | – | 1.28 µM (active) |
| CCC(=O)O[C@H]1CC[C@H]2[C@@H]3CCC4=CC(=O)CC[C@]4(C)[C@H]3CC[C@]12C | inactive | – |
| Clc1ccc(C(Cl)(Cl)Cl)cc1 | inactive | – |
| Oc1ccc(Cl)cc1Cl | inactive | – |
| C[C@]12CCC(=O)C=C1CC[C@@H]1[C@@H]2CC[C@@]2(C)[C@H]1CC[C@]2(C)O | inactive | – |
| CC(C)C(=O)OCC(C)(C)C(OC(=O)C(C)C)C(C)C (stereo not drawn) | inactive | – |
| O=NN(c1ccccc1)c1ccccc1 | inactive | – |
| Oc1ccc(C(c2ccc(O)cc2)(C(F)(F)F)C(F)(F)F)cc1 | – | 21.8 µM (active) |
| CCCCCCOC(=O)c1ccccc1C(=O)OCCCCCC | inactive | – |
| Sc1ccccc1 | inactive | – |
| Clc1ccc(C(c2ccccc2Cl)C(Cl)(Cl)Cl)cc1 (stereo not drawn) | inactive | – |
| c1cc2ccc3cccc4ccc(c1)c2c34 | inactive | – |
| CCCN(CCC)N=O | inactive | – |
